Reference: paper PMC9911399, “Two distinct binding modes provide the RNA-binding protein RbFox with extraordinary sequence specificity”
Substitutions are numbered along the chain they refer to; changes in the protein carry UniProt numbers. The full ranking holds about 16,000 sequences; the median of “ka relative to ugcaugu” is about 0.0091, and the highest 2% start at about 0.032. The sample as a whole holds a higher share of the highest values than the screen did.

T1: RBFOX1 RRM (Homo sapiens, UniProt Q9NWB1 109-208)
T1 sequence: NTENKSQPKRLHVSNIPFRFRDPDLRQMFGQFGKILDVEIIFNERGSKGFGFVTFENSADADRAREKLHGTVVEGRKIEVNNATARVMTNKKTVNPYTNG

B1: GUGCUUG (DNA:RNA)
RNA: GGGAGACCGGAAUUCAGAUUGUCCGUGCUUGUUAAAUCCCGUCGUAGCCACCA
DNA 1: CAATCTGAATTCCGGTCTCCC
DNA 2: TGGTGGCTACGACGGGATT
B2: UGCUUGU (DNA:RNA)
RNA: B1 RNA with G25U, U26G, G27C, C28U, U30G, G31U
DNA 1: CAATCTGAATTCCGGTCTCCC
DNA 2: TGGTGGCTACGACGGGATT
B3: UCCUGCU (DNA:RNA)
RNA: GGGAGACCGGAAUUCAGAUUGUCCUCCUGCUUUAAAUCCCGUCGUAGCCACCA
DNA 1: CAATCTGAATTCCGGTCTCCC
DNA 2: TGGTGGCTACGACGGGATT
B4: UGAUUGG (DNA:RNA)
RNA: B1 RNA with G25U, U26G, G27A, C28U, U30G
DNA 1: CAATCTGAATTCCGGTCTCCC
DNA 2: TGGTGGCTACGACGGGATT
B5: GUCGUGC (DNA:RNA)
RNA: B1 RNA with G27C, C28G, U30G, G31C
DNA 1: CAATCTGAATTCCGGTCTCCC
DNA 2: TGGTGGCTACGACGGGATT
B6: UUGCUCC (DNA:RNA)
RNA: B1 RNA with G25U, U30C, G31C
DNA 1: CAATCTGAATTCCGGTCTCCC
DNA 2: TGGTGGCTACGACGGGATT
B7: UGCUUGG (DNA:RNA)
RNA: B3 RNA with C26G, G29U, C30G, U31G
DNA 1: CAATCTGAATTCCGGTCTCCC
DNA 2: TGGTGGCTACGACGGGATT
B8: UUGGUGC (DNA:RNA)
RNA: B1 RNA with G25U, C28G, U30G, G31C
DNA 1: CAATCTGAATTCCGGTCTCCC
DNA 2: TGGTGGCTACGACGGGATT
B9: UUGCCCG (DNA:RNA)
RNA: B1 RNA with G25U, U29C, U30C
DNA 1: CAATCTGAATTCCGGTCTCCC
DNA 2: TGGTGGCTACGACGGGATT
B10: UCCGUGC (DNA:RNA)
RNA: B3 RNA with U28G, G29U, C30G, U31C
DNA 1: CAATCTGAATTCCGGTCTCCC
DNA 2: TGGTGGCTACGACGGGATT
B11: UUGCUCG (DNA:RNA)
RNA: B1 RNA with G25U, U30C
DNA 1: CAATCTGAATTCCGGTCTCCC
DNA 2: TGGTGGCTACGACGGGATT
B12: UGCUUAU (DNA:RNA)
RNA: B3 RNA with C26G, G29U, C30A
DNA 1: CAATCTGAATTCCGGTCTCCC
DNA 2: TGGTGGCTACGACGGGATT
B13: UUUCUUU (DNA:RNA)
RNA: B1 RNA with G25U, G27U, G31U
DNA 1: CAATCTGAATTCCGGTCTCCC
DNA 2: TGGTGGCTACGACGGGATT
B14: UUGUCUG (DNA:RNA)
RNA: B1 RNA with G25U, C28U, U29C
DNA 1: CAATCTGAATTCCGGTCTCCC
DNA 2: TGGTGGCTACGACGGGATT
B15: GACUUAC (DNA:RNA)
RNA: B1 RNA with U26A, G27C, C28U, U30A, G31C
DNA 1: CAATCTGAATTCCGGTCTCCC
DNA 2: TGGTGGCTACGACGGGATT
B16: AGCGCCC (DNA:RNA)
RNA: B3 RNA with U25A, C26G, U28G, G29C, U31C
DNA 1: CAATCTGAATTCCGGTCTCCC
DNA 2: TGGTGGCTACGACGGGATT
B17: GAUUAAA (DNA:RNA)
RNA: B1 RNA with U26A, G27U, C28U, U29A, U30A, G31A
DNA 1: CAATCTGAATTCCGGTCTCCC
DNA 2: TGGTGGCTACGACGGGATT
B18: CAAACAU (DNA:RNA)
RNA: B3 RNA with U25C, C26A, C27A, U28A, G29C, C30A
DNA 1: CAATCTGAATTCCGGTCTCCC
DNA 2: TGGTGGCTACGACGGGATT
B19: UAGGGUA (DNA:RNA)
RNA: B1 RNA with G25U, U26A, C28G, U29G, G31A
DNA 1: CAATCTGAATTCCGGTCTCCC
DNA 2: TGGTGGCTACGACGGGATT
B20: CGGCUCA (DNA:RNA)
RNA: B1 RNA with G25C, U26G, U30C, G31A
DNA 1: CAATCTGAATTCCGGTCTCCC
DNA 2: TGGTGGCTACGACGGGATT
B21: AUGGGUC (DNA:RNA)
RNA: B1 RNA with G25A, C28G, U29G, G31C
DNA 1: CAATCTGAATTCCGGTCTCCC
DNA 2: TGGTGGCTACGACGGGATT
B22: ACGAACG (DNA:RNA)
RNA: B1 RNA with G25A, U26C, C28A, U29A, U30C
DNA 1: CAATCTGAATTCCGGTCTCCC
DNA 2: TGGTGGCTACGACGGGATT
B23: GAGUUAU (DNA:RNA)
RNA: B1 RNA with U26A, C28U, U30A, G31U
DNA 1: CAATCTGAATTCCGGTCTCCC
DNA 2: TGGTGGCTACGACGGGATT
B24: UGCUAGU (DNA:RNA)
RNA: B3 RNA with C26G, G29A, C30G
DNA 1: CAATCTGAATTCCGGTCTCCC
DNA 2: TGGTGGCTACGACGGGATT
B25: UGCUUGA (DNA:RNA)
RNA: B3 RNA with C26G, G29U, C30G, U31A
DNA 1: CAATCTGAATTCCGGTCTCCC
DNA 2: TGGTGGCTACGACGGGATT
B26: UGCUUGC (DNA:RNA)
RNA: B3 RNA with C26G, G29U, C30G, U31C
DNA 1: CAATCTGAATTCCGGTCTCCC
DNA 2: TGGTGGCTACGACGGGATT
B27: UGAUUGC (DNA:RNA)
RNA: B3 RNA with C26G, C27A, G29U, C30G, U31C
DNA 1: CAATCTGAATTCCGGTCTCCC
DNA 2: TGGTGGCTACGACGGGATT
B28: UUGCUGC (DNA:RNA)
RNA: B1 RNA with G25U, U30G, G31C
DNA 1: CAATCTGAATTCCGGTCTCCC
DNA 2: TGGTGGCTACGACGGGATT
B29: UUGAUGC (DNA:RNA)
RNA: B1 RNA with G25U, C28A, U30G, G31C
DNA 1: CAATCTGAATTCCGGTCTCCC
DNA 2: TGGTGGCTACGACGGGATT
B30: CUAGUUG (DNA:RNA)
RNA: B1 RNA with G25C, G27A, C28G
DNA 1: CAATCTGAATTCCGGTCTCCC
DNA 2: TGGTGGCTACGACGGGATT
B31: UGCUUAA (DNA:RNA)
RNA: B3 RNA with C26G, G29U, C30A, U31A
DNA 1: CAATCTGAATTCCGGTCTCCC
DNA 2: TGGTGGCTACGACGGGATT
B32: CUGCUAG (DNA:RNA)
RNA: B1 RNA with G25C, U30A
DNA 1: CAATCTGAATTCCGGTCTCCC
DNA 2: TGGTGGCTACGACGGGATT

What follows are binders tested against T1, RBFOX1 RRM (assay: EMSA; HiTS-Eq, 1 nM pool, 10 min; buffer printed only for the single-RNA assays: 10 mM Tris pH 7.5, 150 mM NaCl, 3.4 mM EDTA, 0.001% NP-40, 30 C). Details: tags: His6 N-terminal (pET28a); label: 5' 32P.
Outline: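 Relative association constants, normalised to the cognate motif, were derived by comparing read counts of each RNA species with those of the control reaction. The RNA sequenced was the free fraction, separated by 8% native PAGE after a 10 min equilibration in 50 µL of 1 nM 5′-radiolabelled RNA (7 randomized nucleotides) with increasing concentrations of purified wild-type or mutant RbFox RRM.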
B1 was tested, and the binding signal was 0.053 KA relative to UGCAUGU. For B2, the binding signal was 0.0532 KA relative to UGCAUGU. In the case of B3, the binding signal is reported as 0.0144 KA relative to UGCAUGU. B4 was tested, and the binding signal was 0.0223 KA relative to UGCAUGU. With B5 the binding signal was 0.0206 KA relative to UGCAUGU. B6 was tested, and the binding signal was 0.0158 KA relative to UGCAUGU. In the case of B7, the binding signal is reported as 0.0481 KA relative to UGCAUGU. For B8, the binding signal was 0.0277 KA relative to UGCAUGU. In the case of B9, the binding signal is reported as 0.0225 KA relative to UGCAUGU. With B10 the binding signal was 0.0168 KA relative to UGCAUGU. For B11, the binding signal was 0.0477 KA relative to UGCAUGU. B12 was tested, and the binding signal was 0.0138 KA relative to UGCAUGU. B13 was tested, and the binding signal was 0.0113 KA relative to UGCAUGU. B14 was tested, and the binding signal was 0.0312 KA relative to UGCAUGU. For B15, the binding signal was 0.00749 KA relative to UGCAUGU. B16 was tested, and the binding signal was 0.00884 KA relative to UGCAUGU. With B17 the binding signal was 0.00427 KA relative to UGCAUGU. B18 was tested, and the binding signal was 0.000358 KA relative to UGCAUGU. B19 was tested, and the binding signal was 0.0162 KA relative to UGCAUGU. For B20, the binding signal was 0.00697 KA relative to UGCAUGU. B21 was tested, and the binding signal was 0.0197 KA relative to UGCAUGU. B22 was tested, and the binding signal was 0.0126 KA relative to UGCAUGU. In the case of B23, the binding signal is reported as 0.00747 KA relative to UGCAUGU. With B24 the binding signal was 0.0309 KA relative to UGCAUGU. For B25, the binding signal was 0.0378 KA relative to UGCAUGU. In the case of B26, the binding signal is reported as 0.088 KA relative to UGCAUGU. With B27 the binding signal was 0.0265 KA relative to UGCAUGU. With B28 the binding signal was 0.0167 KA relative to UGCAUGU. For B29, the binding signal was 0.0187 KA relative to UGCAUGU. With B30 the binding signal was 0.0137 KA relative to UGCAUGU. For B31, the binding signal was 0.0138 KA relative to UGCAUGU. In the case of B32, the binding signal is reported as 0.0317 KA relative to UGCAUGU.
